# Data reported in the supplement of paper PMC7366291.
# Where a name gives a salt, the structure may show the parent alone. ± gives the standard deviation or the standard deviation of the averaged measurements.
# Tests used:
# Conditions in all cases: 25 µM; exposure: 24-48 hpf
# [1] = system: Danio rerio Tg(wt1b:EGFP) embryo, pronephros; assay: glomerular separation, fold change vs DMSO control; higher = glomeruli further apart (abnormal)
# Outline: (§1)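 Features are reported as fold changes against the mean of same-day DMSO-treated embryos. Before that, values more than 2 SD away from the feature mean were excluded. The embryos, dechorionated Tg(wt1b:EGFP) zebrafish, had been exposed from 24 to 48 hpf at 28.5°C to 25 μM compound in 0.5% DMSO in HEPES-buffered E3 with 0.003% PTU, and distances and angles came from 16 manually set points on maximum projections of dorsal pronephros images in Fiji.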
# [2] = system: Danio rerio Tg(wt1b:EGFP) embryo, pronephros; assay: glomerular width (mean of left and right), fold change vs DMSO control; higher = wider glomerulus
# Outline: as §1
# [3] = system: Danio rerio Tg(wt1b:EGFP) embryo, pronephros; assay: fraction of imaged embryos annotated as normal kidney; higher = less nephrotoxic; extreme values may be limits of the assay
# Outline: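 Dechorionated Tg(wt1b:EGFP) zebrafish embryos were incubated with 25 μM compound in 0.5% DMSO, 5 mM HEPES-buffered E3 and 0.003% PTU from 24 to 48 hpf at 28.5°C. Pronephroi were then imaged by widefield fluorescence, and the fraction of embryos per treatment assigned by hand to the normal-kidney category is given.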
# [4] = system: Danio rerio Tg(wt1b:EGFP) embryo, pronephros; assay: pronephric angle neck segment to proximal convoluted tubule (mean of left and right), fold change vs DMSO control; higher = larger pronephric angle
# Outline: as §1
Compound,glomerular separation [1],glomerular width [2],fraction of imaged embryos annotated as normal kidney [3],pronephric angle neck segment [4]
C[C@@H](O[C@H]1OCCN(Cc2n[nH]c(=O)[nH]2)[C@H]1c1ccc(F)cc1)c1cc(C(F)(F)F)cc(C(F)(F)F)c1 [Aprepitant],0.995 ± 0.34,1.09 ± 0.076,0.667,1.05 ± 0.059
Cn1c(=O)c2c(ncn2C)n(C)c1=O [Caffeine],0.852 ± 0.19,0.921 ± 0.018,0.9,1.05 ± 0.099
CC(C)(C(=O)c1cccnc1)c1cccnc1 [Metyrapone],0.85 ± 0.27,0.961 ± 0.039,0.9,1.03 ± 0.076
CCn1cc(C(=O)O)c(=O)c2ccc(C)nc21 [Nalidixic acid sodium salt],1.31 ± 0.59,1.11 ± 0.025,0.25,1.19 ± 0.022
CN(C)c1cc(NC(=O)CNC(C)(C)C)c(O)c2c1C[C@H]1C[C@H]3[C@H](N(C)C)C(O)=C(C(N)=O)C(=O)[C@@]3(O)C(O)=C1C2=O [Tigecycline],0.759 ± 0.22,1.03 ± 0.045,0.833,0.954 ± 0.02
S=c1[nH]cnc2nc[nH]c12 [Mercaptopurine],0.832 ± 0.28,0.991 ± 0.088,0.75,0.992 ± 0.07
CC1(C)S[C@@H]2[C@H](NC(=O)Cc3ccccc3)C(=O)N2[C@H]1C(=O)O [Benzathine benzylpenicillin],0.907 ± 0.35,1.06 ± 0.074,1,0.951 ± 0.019
CCCCN(CCCC)CCC(O)c1cc2c(Cl)cc(Cl)cc2c2cc(C(F)(F)F)ccc12 (stereo not drawn) [Halofantrine hydrochloride],4.43 ± 1.8,0.655 ± 0.038,0,1.32 ± 0.061
COC(=O)CCc1ccc(OCC(O)CNC(C)C)cc1 (stereo not drawn) [Esmolol hydrochloride],0.66 ± 0.2,1.15 ± 0.035,0.75,0.986 ± 0.013
CCC(=O)OCC(=O)[C@@]1(OC(=O)CC)[C@@H](C)C[C@H]2[C@@H]3CCC4=CC(=O)C=C[C@]4(C)[C@@]3(Cl)[C@@H](O)C[C@@]21C [Beclomethasone dipropionate],1.04 ± 0.69,1.16 ± 0.021,0.417,1.16 ± 0.091
CC(=O)OC(C)C[N+](C)(C)C (stereo not drawn) [Methacholine chloride],0.765 ± 0.28,1.08 ± 0.0033,0.833,0.972 ± 0.011
CN(C/C=C/c1ccccc1)Cc1cccc2ccccc12 [Naftifine hydrochloride],1.03 ± 0.34,0.96 ± 0.044,0.9,0.982 ± 0.078
CCCCCCC[N+](CC)(CC)CCCCc1ccc(Cl)cc1 [Clofilium tosylate],0.78 ± 0.37,1.04 ± 0.059,0.583,0.9834 ± 0.0086
CO/N=C(\C(=O)N[C@@H]1C(=O)N2C(C(=O)OC(C)OC(C)=O)=C(COC(N)=O)CS[C@H]12)c1ccco1 (stereo partly drawn) [Cefuroxime axetil],1.21 ± 0.5,1.02 ± 0.023,0.917,1.04 ± 0.088
Oc1ncnc2[nH]ncc12 [Allopurinol],0.837 ± 0.22,0.984 ± 0.018,0.75,0.9723 ± 0.0072
CCCCNc1cc(C(=O)O)cc(S(N)(=O)=O)c1Oc1ccccc1 [Bumetanide],1.41 ± 0.43,1.08 ± 0.023,0.75,1 ± 0.022
Cc1noc(NS(=O)(=O)c2ccc(N)cc2)c1C [Sulfisoxazole],0.975 ± 0.37,1.04 ± 0.058,0.75,0.97 ± 0.044
CC(C)(C)NCC(O)c1ccc(O)c(CO)c1 (stereo not drawn) [Salbutamol],1.15 ± 0.52,1.05 ± 0.013,0.833,1.04 ± 0.041
CS(=O)(=O)c1ccc([C@@H](O)[C@@H](CF)NC(=O)C(Cl)Cl)cc1 [Florfenicol],1.03 ± 0.47,1.01 ± 0.083,1,1.01 ± 0.034
C#C[C@]1(O)CC[C@H]2[C@@H]3CCc4cc(OC)ccc4[C@H]3CC[C@@]21C [Ethynylestradiol 3-methyl ether],0.896 ± 0.42,1.038 ± 0.0014,0.833,1.03 ± 0.013
COc1ccc(C(=O)NCc2cccnc2)cc1C(=O)NCc1cccnc1 [Picotamide monohydrate],0.955 ± 0.31,1.028 ± 0.0052,0.75,0.991 ± 0.0099
N[C@@H](Cc1ccc(O)c(O)c1)C(=O)O [Levodopa],1.02 ± 0.31,1.06 ± 0.048,0.917,0.972 ± 0.018
COc1ccc(C(=O)c2ccccc2)c(O)c1 [Oxybenzone],0.878 ± 0.34,1.09 ± 0.026,0.833,1.03 ± 0.02
COc1ccc(-c2cc(=O)c3c(O)cc(O[C@@H]4O[C@H](CO[C@@H]5O[C@@H](C)[C@H](O)[C@@H](O)[C@H]5O)[C@@H](O)[C@H](O)[C@H]4O)cc3o2)cc1O [Diosmin],1.06 ± 0.42,0.996 ± 0.011,0.727,0.974 ± 0.032
Cn1c(=O)c2[nH]cnc2n(C)c1=O [Aminophylline],0.664 ± 0.15,0.992 ± 0.021,1,0.871 ± 0.011
O=C1CC[C@@H](C(=O)N2CSC[C@H]2C(=O)O)N1 [Pidotimod],1.03 ± 0.42,1.05 ± 0.025,0.917,1.003 ± 0.0016
CC[C@@]1(O)C(=O)OCc2c1cc1n(c2=O)Cc2cc3c(CN(C)C)c(O)ccc3nc2-1 [Topotecan],1.74 ± 0.72,0.793 ± 0.022,0.727,1.27 ± 0.062
